A selection: hits, their analogues and other compounds. The true share with any hit is near 3.6%.
Bead autofluor: counter-screen for toxin protease inhibitors: compound fluorescence; compound autofluorescence counterscreen, microsphere flow cytometry; stronger effect = higher value; fluorescence intensity (test concentration not listed); actives 3.1% (n = 360,000); AID 624483; in the data active = fluorescence intensity above about 16000; inconclusive = no clear call, values can overlap the other calls
MazF activator: activators of E. coli MazEF toxin-antitoxin RNase, primary screen, biochemical, fluorescence, uHTS. FAM/BHQ RNA-DNA oligo cleavage fluorescence, 5 h. activation, % at 20 µM. Endoribonuclease toxin MazF (Escherichia coli (strain K12)), P0AE70. actives 0.32% (n = 350,000); in the data active = activation above about 50%
Target sequence (P0AE70 whole entry, looked up): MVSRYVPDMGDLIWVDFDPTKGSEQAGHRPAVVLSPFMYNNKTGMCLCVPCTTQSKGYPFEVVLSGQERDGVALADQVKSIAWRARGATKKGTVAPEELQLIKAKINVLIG
Anthrax LF prot: Bacillus anthracis LF protease inhibitors, primary screen, biochemical, multiplex microsphere, MLPCN library; multiplex microsphere protease cleavage assay; actives 0.12% (n = 360,000); AID 588501, 2011; inhibition, % at 10 µM
BoNT-A LC inh2: BoNT/A light chain protease inhibitors, primary screen, biochemical, flow cytometry, MLPCN library | actives 0.17% (n = 360,000) | inhibition, % at 10 µM | multiplex microsphere protease substrate cleavage | Botulinum neurotoxin type A light chain protease (Clostridium botulinum A str. ATCC 3502)
BoNT-F LC inh: BoNT/F light chain protease inhibitors, primary screen, biochemical, flow cytometry, MLPCN library; Botulinum neurotoxin type F light chain protease (Clostridium botulinum); Multiplex microsphere protease cleavage assay; inhibition, % at 10 µM; actives 0.22% (n = 360,000); AID 588497, 2011; in the data active = inhibition above about 35%, passing the limit was not always enough; inconclusive = no clear call, values can overlap the other calls
Hits are given with their value; - = inactive; ? = inconclusive; . = no result shown. Rule as the data show it, unless noted: active = inhibition above about 30%; inconclusive = no clear call, values can overlap the other calls; inactive = below that.

SMILES | Bead autofluor | MazF activator | Anthrax LF prot | BoNT-A LC inh2 | BoNT-F LC inh
COc1cc(N=Cc2c(CO)cnc(C)c2O)cc(OC)c1OC | - | - | - | - | -
CC(=O)Nc1ccc(S(=O)(=O)Nc2nc3ccccc3nc2Nc2ccc(O)c(C(=O)O)c2)cc1 | - | - | - | - | -
C=CCN1C(=O)/C(=C2/Sc3ccccc3N2CC)SC1=S | - | 161.8 | - | - | ?
CCOC(=O)Cn1c(-c2ccccn2)nc2ccccc21 | - | - | - | - | -
Cc1ccc(S(=O)(=O)N2CCN(CC(=O)NC(=O)NCc3ccccc3)CC2)cc1C | - | 95.0 | - | - | -
O=C(NCCC1=CCCCC1)C(=O)NCc1ccccc1Cl | 16906 | - | - | ? | -
O=C(CC1SC2=NCCN2C1=O)Nc1ccc(Cl)cc1 (centres undefined) | 17758 | - | - | - | -
S=C(Nc1ccc2nc(-c3ccccn3)c(-c3ccccn3)nc2c1)N1CCCCCC1 | - | - | - | - | -
COc1cc(OC)cc(C(=O)NNC(=O)C2CCCC2)c1 | - | - | - | - | -
O=C(NCCOc1ccc(F)cc1)C1CCC(=O)N(CCc2ccccn2)C1 (centres undefined) | - | - | - | - | -
CCCOc1cccc(-c2cc(C(=O)NNC(=S)NCC)c3ccccc3n2)c1 | 24056 | - | - | - | -
Cc1nn(C)c(C)c1CN(C(=O)C1CCC(=O)N(C2CCCCCC2)C1)C(C)C (centres undefined) | - | - | - | - | -
O=C(Nc1ccccc1C(=O)N1CCOCC1)C1CCCO1 (centres undefined) | 19285 | - | - | - | -
COc1ccc(C2/C(=C(\O)c3cccc(OC)c3)C(=O)C(=O)N2c2ccccn2)cc1 (centres undefined) | 23419 | - | - | ? | -
CCCCC1CCC(C(=O)Nc2ccccc2)CC1 (centres undefined) | 16463 | - | - | ? | -
COc1ccccc1NC(=O)CSc1nnc(COc2ccc(Cl)cc2)o1 | - | - | - | - | -
Cc1ccnc(NS(=O)(=O)c2ccc(N=Cc3c(O)n(C)c(=O)n(C)c3=O)cc2)n1 | - | - | - | - | -
O=C1/C(=C/c2ccc(O)cc2)SC(=S)N1Cc1cccnc1 | - | - | - | - | -
COc1ccc(CSc2nnc(-c3ccncc3)n2N)cc1 | - | - | - | - | -
C=CCn1c(SCC(=O)NCC2CCCO2)nc2scc(-c3ccc(OC)cc3)c2c1=O (centres undefined) | - | - | - | - | -
O=C(CC12CC3CC(CC(C3)C1)C2)NCc1ccccc1 | - | - | - | - | -
COc1cccc(CNC(=O)CCSCc2ccccc2F)c1 | - | - | - | - | -
O=C(O)c1cccc(C(=O)O)c1 | - | - | - | - | -
COc1ccc(C(=O)N(CN2CCCC2=O)c2cc(C)on2)cc1OC | 21141 | - | - | - | -
O=C1NC2(CCCCC2)N=C1c1ccc(F)cc1 | 22118 | - | - | - | -
SMILES | Bead autofluor | MazF activator | Anthrax LF prot | BoNT-A LC inh2 | BoNT-F LC inh
CCC(Sc1nc2cc3c(cc2c(=O)n1Cc1ccco1)OCO3)C(=O)NCCOC (centres undefined) | - | - | - | - | -
Cc1cc(C)c(C)c(S(=O)(=O)N(C)CCc2ccccn2)c1C | - | - | - | - | ?
COC(=O)COc1ccc(Oc2cc(C)nc(SC)n2)nn1 | 21755 | - | - | ? | -
CCOCCc1nnc(NC(=O)C(CC)c2ccccc2)s1 (centres undefined) | 16622 | - | - | - | -
CCc1ccc2oc(C(=O)NCc3ccncc3)c(C)c2c1 | 16440 | - | - | - | -
Cc1cccc(C)c1OCc1nnc(SCC(=O)NCCc2ccccc2)o1 | 23122 | - | - | ? | -
CC(C(=O)NC1CCCC1)N(C(=O)Cn1nnc(-c2ccc(F)cc2)n1)c1ccccc1F (centres undefined) | - | - | - | - | -
CON(C)C(=O)Nc1ccc(Cl)cc1 | 16992 | - | - | - | -
CCC(C)NC(=O)c1ccccc1NC(=O)CN(c1ccc(OC)cc1)S(C)(=O)=O (centres undefined) | 23469 | - | - | - | -
CC(=NNC(=S)N(Cc1ccccn1)Cc1ccccn1)c1cnccn1 | - | - | 40.0 | - | 44.9
COc1ccccc1OCCCn1c(=O)oc2ccccc21 | - | - | - | - | -
O=c1c(O)cccc2cc(O)c(O)c(O)c12 | - | 281 | - | - | -
CC1CCCN(c2c([N+](=O)[O-])c(=O)oc3ccccc23)C1 (centres undefined) | 23803 | - | - | ? | -
O=C1c2ccccc2C(=O)N1Cc1ccc2c(c1)OCO2 | - | - | - | - | -
COCCN1Cc2cccc(C(=O)Nc3cccc(OC)c3)c2C1=O | - | - | - | - | -
CCc1nc(C)ccc1OCC(=O)NCCCN(C)C | 22619 | - | - | - | -
CCOC(=O)CC1c2nc3ccccc3cc2CN1C(=O)OCC (centres undefined) | - | - | - | - | -
Cc1ccc(-n2nnc3c(=O)oc4ccccc4c32)cc1 | . | - | . | . | .
COCCCn1c(=O)/c(=C/c2ccccc2OC(F)F)s/c1=C(\C#N)C(=O)NCCOC | - | 72 | - | - | -
C[C@H](CO)N1C[C@H](C)[C@@H](CN(C)Cc2cccc(F)c2)Oc2cc(-c3cccc(C#N)c3)ccc2S1(=O)=O | - | - | - | - | -
Cn1c(=O)cc(OCC(=O)N2CCCc3ccccc32)c2ccccc21 | 21145 | - | - | - | -
COCCCn1c(SCC(=O)Nc2ccc(C)cc2)nc2ccccc2c1=O | - | - | - | - | -
CCOC(=O)c1c(NC(=S)Nc2ccccc2)sc2c1CCN(CC)C2 | - | 51 | 31 | - | -
Cc1cc(C)c2[nH]c(=O)c(CN(CC3CCCO3)S(=O)(=O)c3ccc4c(c3)OCCO4)cc2c1 (centres undefined) | 21471 | - | - | - | -
O=C1C(Br)=Cc2cccc3cccc1c23 | - | - | 30 | 59 | -
SMILES | Bead autofluor | MazF activator | Anthrax LF prot | BoNT-A LC inh2 | BoNT-F LC inh
COCCNC(=O)C(c1ccc(Cl)cc1)N(C(=O)Cn1nnc2ccccc21)c1cccnc1 (centres undefined) | - | - | - | - | -
CCCCOc1ccc(S(=O)(=O)Nc2ccc(NC(C)=O)cc2)cc1 | 21764 | - | - | - | -
CCCC(c1nnnn1CCOC)N(Cc1cc2cc(C)c(C)cc2[nH]c1=O)CC1CCCO1 (centres undefined) | 16616 | - | - | - | -
CN1OC[C@@H]2CN(C(=O)C(C)(C)C)[C@H](c3cccc(Br)c3)C[C@@H]21 | - | 53 | - | - | -
CCOc1ccccc1/C=C(\C#N)C1=CCCC1 | - | - | - | - | -
CC(C)OCCCNC(=O)c1ccc(Br)cc1 | - | - | - | - | -
CC(C)CNS(=O)(=O)c1ccc2c(c1)OCCO2 | 24162 | - | - | - | -
COC(=O)c1nn(-c2ccccc2)c(=O)cc1Oc1ccccc1 | 22483 | - | - | - | -
O=C1NC2(CCCC2)N=C1c1ccc(Cl)cc1 | 23960 | - | - | - | -
COc1ccc(N(Cc2cc(=O)[nH]c3ccccc23)C(=O)c2ccco2)cc1 | 20241 | - | - | ? | -
Cc1ccc(S(=O)(=O)Nc2cc(-c3ccccc3)nn2C)cc1Cl | - | - | - | - | -
O=C(O)CCCCCN=Cc1c(O)c2ccccc2oc1=O | - | - | - | - | -

From PubChem BioAssay
